Results from PubChem BioAssay.
Activity calls are given as the source filed them.

Assays:
Albumin (Bos taurus) = Albumin (Bos taurus) (UniProt P02769); test: compounds binding labelled BSA control protein – biochemical, small-molecule microarray, Alexa647 label, 635/667 nm fluorescence, artefact control for SMM control protein annotation, profiling panel (AID 1118); settings: BSA-A647 binding, fluorescence 635 nm, higher = more signal;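 further: score merges 667 nm emission intensity and signal-to-noise per printed compound spot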
[1] = probe aXIP binding to arrayed compounds – biochemical, NeuroSMM set, 635/667 nm fluorescence, primary screen (AID 1119); settings: small-molecule microarray, higher = more signal, called active from +8 up or from −8 down;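 further: probe is the protein aXip251-270 applied at 1 µg/mL to compound-printed slides; binding of probe to printed compounds measured as 667 nm fluorescence plus signal to noise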
[2] = probe aNOTCH3 binding on compound microarray – biochemical, small-molecule microarray, 635/667 nm fluorescence, primary screen (AID 1120); settings: higher = more signal;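 further: probe is a biotin-tagged antibody raised against NOTCH3 rather than NOTCH3 protein; score merges spot fluorescence near 667 nm with spot signal to noise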
[3] = probe aNOTCH2 binding on compound microarray – biochemical, small-molecule microarray, 635/667 nm fluorescence, primary screen (AID 1121); settings: higher = more signal;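 further: score merges feature fluorescence read at 667 nm with its signal to noise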
[4] = target: Carbonic anhydrase 2 (Homo sapiens) (UniProt P00918); test: compounds binding carbonic anhydrase 2 – biochemical, small-molecule microarray, Alexa647-labelled CAII, profiling panel (AID 1122); settings: CAII-A647 binding fluorescence, higher = more signal
[5] = COS7 lysate on small-molecule microarray, probe aHis, 635 nm (AID 1123); settings: COS7 cell lysate, fluorescence, higher = more signal;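 further: z-score combines 667nm fluorescence intensity with signal-to-noise per printed compound spot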
[6] = probe aLAP1 signal on lysate-treated microarray – cell lysate, small-molecule microarray, COS7 lysate, primary screen (AID 1124); settings: probe aLAP1, fluorescence, higher = more signal;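 further: lysate comes from COS7 cells expressing LAP1 and is applied at 0.3 µg/mL; score merges spot fluorescence near 667 nm with signal-to-noise over triplicate slides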
Sam68 (KHDRBS1) = test: compounds binding KHDRBS1 protein – biochemical, small-molecule microarray, 635 nm fluorescence, primary screen (AID 1125); settings: higher = more signal;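 further: score merges 667 nm channel intensity with signal to noise over triplicate slides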
[7] = tested on: Chordin-like protein 2 (CHRDL2); test: compounds binding chordin-like 2 – biochemical, small-molecule microarray, 635 nm fluorescence, primary screen (AID 1126); settings: fluorescence 635 nm, higher = more signal;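 further: printed compound slides probed with Chrdl2 protein at 4 µg/mL for 1 h at 4 C; score merges 667 nm emission intensity with signal to noise over three replicate slides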
[8] = target: Concanavalin-A (Canavalia ensiformis) (UniProt P02866); test: compounds binding concanavalin A lectin – biochemical, small-molecule microarray, Alexa647 label, 635 nm, artefact control for SMM control protein annotation, primary screen (AID 1127); settings: ConA-A647 binding fluorescence, higher = more signal;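 further: z combines 667 nm emission intensity with signal-to-noise across three replicate slides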
[9] = compounds binding Alexa647 anti-His antibody – biochemical, small-molecule microarray, 635 nm fluorescence, artefact control for SMM control protein annotation, primary screen (AID 1128); settings: higher = more signal;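 further: score merges feature fluorescence with signal-to-noise for each printed compound spot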
[10] = tested on: Human papillomavirus type 1a E7 protein (residues 1-88); test: HPV1a E7 small-molecule binders, primary screen, biochemical, small-molecule microarray, residues 1-88, 635 nm (AID 1129); settings: small-molecule microarray binding, fluorescence 635 nm; higher = more signal
[11] = target: Focal adhesion kinase 1 (Homo sapiens) (UniProt Q05397); test: PTK2 protein binding on printed compound slides – biochemical, small-molecule microarray, 635/667 nm fluorescence, BSA, DTT, primary screen (AID 1130); settings: 635 nm fluorescence, higher = more signal;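 further: composite of spot emission at 667 nm and signal to noise over triplicate slides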
[12] = tested on: Fibrinogen (Alexa647-labelled); test: Alexa647-fibrinogen binding to printed small molecules – biochemical, small-molecule microarray, 635/667 nm fluorescence, artefact control for SMM control-protein annotation, profiling panel (AID 1131); settings: fibrinogen-A647 binding fluorescence, higher = more signal;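 further: z-score merges 667 nm fluorescence with per-spot signal-to-noise over triplicate slides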
[13] = target: Follistatin (Homo sapiens) (UniProt P19883); test: FST protein binding to printed compounds – biochemical, small-molecule microarray, 635/667 nm fluorescence, primary screen (AID 1132); settings: 635 nm fluorescence, higher = more signal
[14] = target: Fibroblast growth factor 2 (Homo sapiens) (UniProt P09038); test: basic fibroblast growth factor binding to printed compounds – biochemical, small-molecule microarray, 635/667 nm fluorescence, primary screen (AID 1133); settings: FGF2, fluorescence 635/667, higher = more signal
[15] = JC-1 mitochondrial potential readout, lung cancer cells – cell-based, A549, JC-1 fluorescence, basal, 24 h, 100 nL, profiling panel (AID 1138); settings: higher = more signal;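 further: A549 lung adenocarcinoma cells under basal conditions with no added stimulus; test concentration not given here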
Lefty1 = Lefty1 protein binding to printed compounds – biochemical, small-molecule microarray, 635/667 nm fluorescence, primary screen (AID 1139); settings: fluorescence 635/667, higher = more signal
[16] = tested on: wheat germ agglutinin (Triticum aestivum), Alexa647-labelled; test: Alexa647-WGA lectin binding to printed small molecules – biochemical, small-molecule microarray, 635/667 nm fluorescence, artefact control for SMM control-protein annotation, profiling panel (AID 1140); settings: WGA-A647 binding, 635 nm fluorescence, higher = more signal;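 further: score merges 667 nm feature emission with signal to noise over triplicate slides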
[17] = target: Luciferin 4-monooxygenase (Photinus pyralis) (UniProt P08659); test: inhibition of purified Photinus pyralis luciferase – biochemical, luminescence, purified enzyme, 2006 set, primary screen (AID 1141); settings: purified firefly luciferase, SteadyGlo luminescence, 30 min; higher = more signal, called active from +8 up or from −8 down;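 further: cell-free assay with purified firefly luciferase at 100 ng per well in PBS; test concentration not given here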
Sequence of Luciferin 4-monooxygenase (Photinus pyralis) (P08659 whole entry, looked up): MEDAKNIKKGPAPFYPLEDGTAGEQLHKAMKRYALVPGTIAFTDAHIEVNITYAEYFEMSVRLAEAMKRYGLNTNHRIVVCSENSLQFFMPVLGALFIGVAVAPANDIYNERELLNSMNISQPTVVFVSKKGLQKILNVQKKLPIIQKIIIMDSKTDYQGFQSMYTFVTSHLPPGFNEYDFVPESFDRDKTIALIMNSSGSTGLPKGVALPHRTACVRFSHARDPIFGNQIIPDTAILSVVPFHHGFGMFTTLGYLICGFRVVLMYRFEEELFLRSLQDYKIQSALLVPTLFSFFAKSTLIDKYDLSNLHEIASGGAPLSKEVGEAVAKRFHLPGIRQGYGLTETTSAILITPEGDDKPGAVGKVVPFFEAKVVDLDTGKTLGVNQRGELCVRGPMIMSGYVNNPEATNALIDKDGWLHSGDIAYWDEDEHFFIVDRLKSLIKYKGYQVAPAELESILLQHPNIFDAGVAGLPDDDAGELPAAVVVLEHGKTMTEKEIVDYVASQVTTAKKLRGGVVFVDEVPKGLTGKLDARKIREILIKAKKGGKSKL

Sequence of Concanavalin-A (Canavalia ensiformis) (P02866 whole entry, looked up): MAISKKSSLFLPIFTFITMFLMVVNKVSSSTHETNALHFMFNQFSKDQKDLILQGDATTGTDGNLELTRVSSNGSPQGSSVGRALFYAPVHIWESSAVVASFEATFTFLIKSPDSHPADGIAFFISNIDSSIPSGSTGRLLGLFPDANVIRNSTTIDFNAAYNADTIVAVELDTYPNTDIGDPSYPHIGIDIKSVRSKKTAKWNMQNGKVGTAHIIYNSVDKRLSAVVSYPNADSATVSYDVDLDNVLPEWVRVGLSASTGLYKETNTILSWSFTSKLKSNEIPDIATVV
Sequence of Fibroblast growth factor 2 (Homo sapiens) (P09038 whole entry, looked up): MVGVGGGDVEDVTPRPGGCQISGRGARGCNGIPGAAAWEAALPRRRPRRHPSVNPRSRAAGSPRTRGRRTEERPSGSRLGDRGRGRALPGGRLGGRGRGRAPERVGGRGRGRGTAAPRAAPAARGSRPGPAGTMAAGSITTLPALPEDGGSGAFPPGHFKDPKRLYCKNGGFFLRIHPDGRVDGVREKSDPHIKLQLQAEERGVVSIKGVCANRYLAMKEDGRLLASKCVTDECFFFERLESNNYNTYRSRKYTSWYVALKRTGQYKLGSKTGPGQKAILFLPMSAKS
Sequence of Albumin (Bos taurus) (P02769 whole entry, looked up): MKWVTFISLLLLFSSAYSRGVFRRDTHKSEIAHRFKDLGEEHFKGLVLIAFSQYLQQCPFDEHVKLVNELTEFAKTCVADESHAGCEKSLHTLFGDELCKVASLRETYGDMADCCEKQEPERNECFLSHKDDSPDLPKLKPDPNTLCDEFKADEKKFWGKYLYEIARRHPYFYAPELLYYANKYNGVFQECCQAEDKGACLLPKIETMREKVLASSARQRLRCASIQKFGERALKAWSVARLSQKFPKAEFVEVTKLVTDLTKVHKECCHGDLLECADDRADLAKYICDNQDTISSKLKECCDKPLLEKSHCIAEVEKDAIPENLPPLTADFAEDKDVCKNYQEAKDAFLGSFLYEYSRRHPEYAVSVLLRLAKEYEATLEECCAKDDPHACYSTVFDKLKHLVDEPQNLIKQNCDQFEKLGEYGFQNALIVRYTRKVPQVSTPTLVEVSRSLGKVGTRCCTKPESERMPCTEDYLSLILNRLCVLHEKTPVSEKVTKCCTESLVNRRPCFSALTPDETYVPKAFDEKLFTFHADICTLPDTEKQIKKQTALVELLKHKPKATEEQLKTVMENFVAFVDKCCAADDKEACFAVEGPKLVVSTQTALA
Sequence of Follistatin (Homo sapiens) (P19883 whole entry, looked up): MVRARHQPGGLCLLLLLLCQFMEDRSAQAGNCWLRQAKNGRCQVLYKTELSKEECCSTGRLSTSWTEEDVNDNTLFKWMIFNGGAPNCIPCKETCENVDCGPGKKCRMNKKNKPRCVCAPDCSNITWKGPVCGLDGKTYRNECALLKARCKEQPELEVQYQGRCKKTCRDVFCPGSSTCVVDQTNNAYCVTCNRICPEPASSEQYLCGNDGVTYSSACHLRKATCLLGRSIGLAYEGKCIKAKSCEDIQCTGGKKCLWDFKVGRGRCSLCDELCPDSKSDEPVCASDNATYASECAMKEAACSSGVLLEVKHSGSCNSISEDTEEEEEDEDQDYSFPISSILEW
Sequence of Focal adhesion kinase 1 (Homo sapiens) (Q05397 whole entry, looked up): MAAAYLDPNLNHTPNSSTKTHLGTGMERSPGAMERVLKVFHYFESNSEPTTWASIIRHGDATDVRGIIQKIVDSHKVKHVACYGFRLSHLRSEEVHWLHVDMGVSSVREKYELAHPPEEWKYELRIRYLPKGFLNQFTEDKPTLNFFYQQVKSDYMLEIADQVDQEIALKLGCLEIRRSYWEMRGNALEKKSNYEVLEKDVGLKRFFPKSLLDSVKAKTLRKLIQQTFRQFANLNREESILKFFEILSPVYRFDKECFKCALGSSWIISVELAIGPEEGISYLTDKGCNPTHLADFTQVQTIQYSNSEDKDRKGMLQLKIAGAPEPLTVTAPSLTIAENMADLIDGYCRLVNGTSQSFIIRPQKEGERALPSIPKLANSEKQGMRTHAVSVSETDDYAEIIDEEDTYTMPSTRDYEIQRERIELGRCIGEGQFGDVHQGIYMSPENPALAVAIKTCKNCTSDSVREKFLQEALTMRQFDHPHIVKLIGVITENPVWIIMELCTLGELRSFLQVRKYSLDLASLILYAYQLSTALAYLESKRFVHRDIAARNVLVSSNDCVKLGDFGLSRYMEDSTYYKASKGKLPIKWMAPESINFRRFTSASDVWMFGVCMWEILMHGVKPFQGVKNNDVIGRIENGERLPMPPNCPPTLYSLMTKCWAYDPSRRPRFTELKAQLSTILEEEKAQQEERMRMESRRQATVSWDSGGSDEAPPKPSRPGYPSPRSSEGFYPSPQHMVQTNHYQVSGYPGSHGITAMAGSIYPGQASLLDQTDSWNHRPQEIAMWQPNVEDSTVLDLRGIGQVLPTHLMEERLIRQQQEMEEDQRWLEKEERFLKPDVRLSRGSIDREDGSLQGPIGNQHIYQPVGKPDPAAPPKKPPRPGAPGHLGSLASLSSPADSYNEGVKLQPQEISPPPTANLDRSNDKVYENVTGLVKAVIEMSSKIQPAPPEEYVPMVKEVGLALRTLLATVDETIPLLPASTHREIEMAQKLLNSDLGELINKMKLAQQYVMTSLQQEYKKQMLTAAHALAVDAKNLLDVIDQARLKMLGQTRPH

| Compound | composite z-score (Albumin (Bos taurus)) | composite Z-score [1] | composite z-score [2] | composite z-score [3] | composite z-score [4] | composite z-score [5] | composite z-score [6] | composite z-score (Sam68 (KHDRBS1)) | composite z-score [7] | composite z-score [8] | composite z-score [9] | composite z-score [10] | composite z-score [11] | composite z-score [12] | composite z-score [13] | composite z-score [14] | z-score [15] | composite z-score (Lefty1) | composite z-score [16] | z-score [17] |
| --- | --- | --- | --- | --- | --- | --- | --- | --- | --- | --- | --- | --- | --- | --- | --- | --- | --- | --- | --- | --- |
| CC1CC/C=C\[C@H]2OC34C=CCN(C(C)C)C(=O)[C@H]3N(C(CO)C(C)C)C(=O)[C@@H]4C2C(=O)O1 (stereo not given in full) | -0.314 | -0.481 (inactive) | -0.15 | -0.125 | 0.831 | 0.669 | -0.0978 | -1.57 | -1.36 | -2.39 | -1.64 | -2 | 1 | -1.9 | -0.459 | -0.294 | 1.01 | -1.02 | -2.12 | -1.3 (inactive) |
| [N-]=[N+]=NCc1ccccc1C[C@@]1(C(=O)O)N=C(c2ccc(OCCCO)cc2)O[C@@H]1c1ccccc1 | 0.433 | 0.114 (inactive) | -0.133 | 0.0278 | 0.658 | 1.53 | 1.48 | 0.782 | -1.24 | 0.933 | 0.822 | 0.998 | 0.829 | 0.808 | 0.322 | -0.41 | 1.34 | -0.771 | 1.1 | -1.05 (inactive) |
| COC(=O)c1c2oc(c1C(=O)OC)C(=O)N[C@@H](C(C)C)Cn1nncc1C1(CCCCC1)NC(=O)N[C@H](CO)CC2 | 0.543 | 0.559 (inactive) | -0.126 | -0.131 | 0.86 | 0.942 | -0.162 | -0.0929 | -0.573 | 0.77 | -0.614 | -0.622 | 0.195 | -1.26 | -0.238 | 0.0484 | 2.33 | 0.0278 | -0.719 | -1.25 (inactive) |
| CCCNC(=O)[C@@H]1c2ccccc2C(=O)N(Cc2cc(C(F)(F)F)cc(C(F)(F)F)c2)[C@H]1c1ccc(CO)cc1 | -0.419 | -0.251 (inactive) | -0.0343 | -0.194 | 0.422 | 0.64 | 0.227 | 0.679 | -0.608 | 0.234 | 0.14 | 0.541 | 0.452 | 0.0967 | 0.652 | 0.213 | 0.904 | 0.0044 | 0.14 | -0.831 (inactive) |
| COC(=O)C(CC#Cc1ccc2c(c1)[C@]1(C(=O)N2)[C@H](C(=O)O)[C@H]2C(=O)O[C@H](c3ccccc3)[C@H](c3ccccc3)N2[C@@H]1c1ccc(OCCO)cc1)C(=O)OC | 0.956 | -0.908 (inactive) | 0.123 | -0.0333 | 0.703 | 2.07 | 0.279 | 1.3 | -0.756 | 1.2 | 0.479 | 1.24 | 0.918 | 0.812 | 0.0447 | 0.549 | -0.22 | 0.943 | 1.43 | -4.03 (inactive) |
| COc1ccc([Si](C)(C)[C@H]2[C@H](CC(=O)N3Cc4ccccc4C[C@H]3CO)O[C@@]3(C(=O)N(Cc4cccc(N5C(=O)COc6ccccc65)c4)c4ccccc43)[C@@H]2C)cc1 | -0.534 | 0.373 (inactive) | 0.0297 | -0.102 | 0.635 | 1.97 | -0.245 | 1.02 | 1.38 | 1.16 | 1.57 | 0.671 | 0.81 | 0.585 | 1.17 | 1.6 | 0.388 | 1.44 | 0.862 | -0.961 (inactive) |
| CC(C)(C)OC(=O)CC[C@]1(C(=O)NCc2ccccc2)N=C(c2ccc(OCCCO)cc2)O[C@H]1c1ccccc1N=[N+]=[N-] | 1 | -0.286 (inactive) | 0.197 | 0.0272 | 0.498 | 2.97 | 0.521 | 1.34 | -0.0443 | 1.16 | 2.59 | 1.25 | 0.245 | 1.01 | 1.42 | 1.3 | 0.566 | 0.459 | 1.42 | -9.8 (active) |
| C=CCNC(=O)[C@@H]1[C@H]2C(=O)O[C@H](c3ccccc3)[C@H](c3ccccc3)N2[C@H](c2ccc(O)cc2)[C@@]12C(=O)N(C(=O)OCCOC)c1ccc(C#Cc3ccc(OC)cc3)cc12 | -0.0706 | 0.574 (inactive) | 0.13 | 0.0406 | 0.484 | 1.46 | 0.478 | 1.32 | 0.455 | 1.12 | 0.539 | 1.13 | 1.68 | 0.8 | 0.949 | 0.915 | -0.0671 | 0.544 | 1.06 | -1.23 (inactive) |
| COc1ccc([Si](C)(C)[C@@H]2[C@@H](CCn3cc(CCO)nn3)O[C@]3(C(=O)N(Cc4ccc(N5C(=O)c6cccc7cccc5c67)cc4)c4ccccc43)[C@H]2C)cc1 | 0.651 | 0.722 (inactive) | 0.102 | -0.061 | 0.356 | 0.961 | 0.234 | 1.1 | 0.157 | 1.12 | 1.51 | 0.914 | 0.87 | 0.688 | 0.499 | 0.103 | -0.37 | 0.518 | 1.2 | -0.685 (inactive) |
| CC(C)C(CO)N1C(=O)[C@@H]2[C@H]3C(=O)OCC=C[C@H]3OC23C=CCN(Cc2ccccc2)C(=O)[C@@H]13 (stereo not given in full) | -1.27 | -0.0662 (inactive) | 0.271 | -0.154 | 0.833 | -0.635 | -0.733 | -0.69 | -1.02 | -2.22 | -1.88 | -1.62 | -0.778 | -1.48 | -0.317 | -0.392 | 0.792 | -0.375 | -1.06 | -0.511 (inactive) |
